Data published in ChEMBL document CHEMBL3988442, “University of Dundee, Small-Polar-MMV Screening Library” (2021).
In all, about 65,000 compounds went through this assay and about 65 (0.1%) showed an effect of 50% or more. Many of the other results were omitted from the sample, so strong results are more common in it than they were.

What follows are compounds tested against Tryptophan--tRNA ligase (Mycobacterium tuberculosis (strain ATCC 25618 / H37Rv)) (UniProt P9WFT3) (assay: Biochemical assay for Mt-TrpRS). Details: 10 µM.
Tryptophan--tRNA ligase (Mycobacterium tuberculosis (strain ATCC 25618 / H37Rv)), sequence (P9WFT3 whole entry): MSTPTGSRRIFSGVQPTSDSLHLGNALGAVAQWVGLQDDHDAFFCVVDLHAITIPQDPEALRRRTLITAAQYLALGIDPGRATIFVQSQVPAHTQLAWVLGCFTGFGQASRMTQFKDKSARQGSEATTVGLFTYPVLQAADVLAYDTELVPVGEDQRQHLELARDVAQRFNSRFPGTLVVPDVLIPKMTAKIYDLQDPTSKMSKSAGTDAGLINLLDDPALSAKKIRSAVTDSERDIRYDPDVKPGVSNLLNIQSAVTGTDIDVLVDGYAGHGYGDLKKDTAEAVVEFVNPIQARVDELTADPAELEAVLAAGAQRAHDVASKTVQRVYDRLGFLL
Assay type: functional
Design: scale not given: direction of the effect not stated beside the values

| SMILES | Percent Effect |
| --- | --- |
| COc1ccc(C[C@H]2CN(c3cc(OC)ncn3)CC[C@H]2OC)cc1 | 5.86% |
| CN(C)c1ncccc1CNC(=O)N1CCCC1CN1CCCCC1 (configuration not stated) | -0.719% |
| Cc1noc(CN(Cc2cccs2)C2CCS(=O)(=O)C2)n1 (configuration not stated) | -5.5% |
| CNC(=O)c1nc(CN2CCOC(C(F)(F)F)C2)no1 (configuration not stated) | 69.6% |
| COc1ccc(C(=O)N2CCO[C@H]3[C@@H](OCC4CC4)CC[C@@H]32)cc1F | -0.755% |
| COc1ccc(CN2C[C@@H]3OCCN(CC4CCCO4)[C@@H]3C2)cc1 (some centres not stated) | 4.27% |
| c1ccc(Cc2nnc(CN3CCCCC3Cn3cncn3)o2)cc1 (configuration not stated) | -0.0684% |
| CCn1c(C(=O)N2CCN(C(=O)NC(C)C)CC2)cc2ccccc21 | 0.24% |
| CCN1CCCN(c2ccc(-n3ccc(C)n3)nn2)CC1 | 1.17% |
| C=Cn1ncc(CN2CCC(c3ncc(Cl)cc3S(C)(=O)=O)CC2)c1C | 67.3% |
| CS(=O)(=O)N[C@H]1CN(C(=O)c2cscn2)[C@@H]2CCCO[C@H]12 | 1.91% |
| CCS(=O)(=O)N1CCC[C@]2(C(=O)N(C)C)CN(c3ccccn3)C[C@@H]2C1 | -1.99% |
| CN(Cc1nnc2n1CCC2)C(=O)c1ccc2c(c1)OCCO2 | 69.5% |
| CCc1nc(CN(C)C2CCCN(c3cccnn3)C2)no1 (configuration not stated) | 10.3% |
| Cn1cnnc1C1CCN(C(=O)c2cc3c(s2)CCCC3)CC1 | 83.8% |
| Cn1cccc1CNC(=O)CCCc1nnc2ccccn12 | 224% |
| COc1ccccc1C1(C(=O)NCCN2CCCCC2)CCOCC1 | 73.8% |
| Cc1cnn(CC2CCCN2Cc2coc(-c3cccc(F)c3)n2)c1 (configuration not stated) | 4.37% |
| CNC(=O)N1CC[C@@H]2CN(CCc3cccc(OC)c3)S(=O)(=O)[C@@H]2CC1 | -3.31% |

| SMILES | Percent Effect |
| --- | --- |
| O=C(NS(=O)(=O)c1cccnc1)C1CC(c2ccccc2)=NO1 (configuration not stated) | 54.1% |
| Fc1ccc(-c2nc(CN3CCCCC3Cn3cncn3)co2)cc1 (configuration not stated) | -4.8% |
| Cc1nn(C)c(N(C)C)c1CNCCS(C)(=O)=O | 57.4% |
| CC(C)(C)c1nc(CN(Cc2cccs2)C2CCS(=O)(=O)C2)no1 (configuration not stated) | -0.877% |
| CN(Cc1cccnc1)C[C@H]1OC[C@@H]2CCN(C(=O)C3CC3)C[C@@H]21 | -1.23% |
| CCCc1noc(CN2CCN(c3nccs3)CC2)n1 | 2.03% |
| c1ccc(-c2noc(CNC3CCCN(c4cccnn4)C3)n2)nc1 (configuration not stated) | 1.43% |
| COc1ccc(Cc2nnc(NC(=O)C3CC34CCC4)s2)cc1OC (configuration not stated) | 1.5% |
| CC(C)NC(=O)N1CCC2(CC1)C(=O)NCCN2Cc1ccccc1 | -4.29% |
| CC(C)(C)c1nc(CN2CCC(c3ccnn3CCO)CC2)no1 | 23.6% |
| CCN(CC1CCOC1)C(=O)c1cc(F)ccc1N1CCN(C)CC1 (configuration not stated) | 68.2% |
| CCCN1CCCN(c2ccc(-n3ccc(C)n3)nn2)CC1 | -6% |
| C=Cn1cc(CN2CCC(c3ncc(Cl)cc3S(C)(=O)=O)CC2)c(C)n1 | -5.42% |
| CCS(=O)(=O)NCCCNCc1c(C)nn(C)c1N(C)C | 51.9% |
| C=C(C)CN(CC)C(=O)c1cc(F)ccc1N1CCN(C)CC1 | 1.96% |
| c1cnc(N2CCO[C@H]3CN(Cc4ccsc4)C[C@H]32)nc1 | -4.69% |
| CCS(=O)(=O)N1C[C@@H](OCc2ccccn2)[C@@H]2OCCC[C@@H]21 | 4.01% |
| CC(c1ccncc1)N1Cc2nc(N(C)C)ncc2C1=O (configuration not stated) | 0.86% |
| CN1CCc2nc(C3CCCN(S(=O)(=O)N4CCCC4)C3)ncc2C1 (configuration not stated) | -5.94% |

| SMILES | Percent Effect |
| --- | --- |
| CCn1ncc(CN2CCC(c3ncc(Cl)cc3S(C)(=O)=O)CC2)c1C | -1.24% |
| CS(=O)(=O)NC[C@]12COC[C@H]1CN(C(=O)c1ccccc1)C2 | -5.18% |
| Cn1nc(C#N)c2c1CN(C(=O)c1ccco1)CCC2 | 50.1% |
| Cc1ccc(N2C[C@H](C(=O)N3CCOCC3)[C@@H]3CCO[C@@H]3C2)nn1 | -1.89% |
| CO[C@@H]1CC[C@H]2[C@H]1OCCN2CCOCc1ccccc1 | -7.44% |
| COc1ccccc1OCCc1nnc(NC(=O)C2CC23CCC3)s1 (configuration not stated) | 72.7% |
| CC(NCc1c(C(C)C)nn(C)c1N1CCOCC1)C(N)=O (configuration not stated) | -6.01% |
| COCC1CC2(CCN(C(=O)c3ccc(OC)c(Cl)c3)CC2)CO1 (configuration not stated) | -1.65% |
| Cc1cc(CN2CCN(C(=O)NCc3ccoc3)CC2)no1 | -3.89% |
| Cc1ccc(N2C[C@@H]3CN(C(=O)c4ccccc4)CCO[C@@H]3C2)nn1 | 12.7% |
| Cc1nn(C)c(C)c1C1CCCN1C(=O)c1ccc(Cl)o1 (configuration not stated) | 0% |
| Cc1ccccc1CNC(=O)N1C[C@H]2C[C@H](C(=O)N3CCCC3)[C@@H](C1)O2 | -2.16% |
| Cn1cc(CN2CCO[C@H]3CN(Cc4ccco4)C[C@H]32)cn1 | -5.69% |
| Cc1ccc(CS(=O)(=O)CC(=O)NCCCOC(C)C)cc1 | -5.37% |
| CN(CC(=O)Nc1cccnc1)C1CCCN(c2cccnn2)C1 (configuration not stated) | 57.9% |
| c1cnnc(NCC2CN(CCn3cccn3)CCO2)c1 (configuration not stated) | -1.42% |
| CS(=O)(=O)N1C[C@@H]2OCC(=O)N(CC3CCC3)[C@@H]2C1 | -0.527% |
| Cc1ncsc1C(=O)N(Cc1cccs1)C1CC1 | -1.87% |
| Cc1ncsc1C(=O)N(Cc1ccccc1)C1CC1 | -6.55% |
